Compound activity as filed in PubChem BioAssay.
Only some compounds are listed: those with a hit (about 1.4% of all), similar ones and a draw of the others.
uPA generation – qHTS for Inhibitors of Cell Surface uPA Generation | AID 540303, 2011 | 0.31% of 330,000 active | cell surface uPA generation assay, qHTS | Potency, µM (series often up to 38.3 µM), actives largely listed as inhibitors; active means well fitted inhibition curve with a large enough effect; inconclusive means small, poorly fitted or top-dose-only effect; inactive means no such curve, though single readings can be large or run the other way; tested in mouse RAW 264.7 cells; further: nearly all actives have a fitted effect of over 55% in size
IL-2 act – qHTS of IL-2 Activators. 0.065% of 360,000 active. activation, % (series mostly up to about 46 µM). IL-2 activation reporter assay, cell-based qHTS; stimulated with anti-CD3/CD4/CD28 beads; in transgenic mouse T cells; in the data active means activation above about 50%; inconclusive means mostly about 30% to 49%
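Unstimulated transgenic mouse T cells; 60-min compound exposure; bead-based TCR/CD4/CD28 stimulation; 18 h culture, 37 degrees C; dual fluorescence (EGFP, DsRed) plate cytometry.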
BRCA1 expr up – qHTS Assay to Identify Small Molecule Activators of BRCA1 Expression; MCF7-BRCA1-FFLuc reporter, luminescence, 48 h; response scale: scaled: vehicle 0%, 10 µM genistein 100%; 1.1% of 380,000 active; Potency, µM (doses to about 46.1 µM), usual class: activators; further: nearly all actives have a fitted effect of over 80% in size
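MCF7-BRCA1-FFLuc cells, 2000/well in phenol-red-free MEM, attached 2 h then treated 48 h at 37 C. Luciferase luminescence read 15 min after reagent; normalized to genistein maximum activation (10microM) and DMSO, concentration-response fitted.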
p53 reactivator – qHTS assay for re-activators of p53 using a Luc reporter | H1299 p53-A138V BP100-luciferase reporter, luminescence, 24 h | Potency, µM (highest dose often 92.2 µM), most hits filed as activators | 0.063% of 320,000 active | AID 504706, 2011; further: nearly all actives have a fitted effect of over 45% in size
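H1299 (p53-null), stable ts p53-A138V + BP100-Luc; 1000 cells/well, Opti-MEM/10% FBS; cpd 4 pt, 1:5; 24 h, 37 deg C, 5% CO2; detection reagent 10 min RT; luminescence.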
TCR act – Activators of T cell receptors: qHTS campaign | primary human leukocytes, anti-CD3, IL-2 HTRF, 48 h | Potency, µM (highest dose often 9.22 µM), actives largely listed as activators | 330,000 tested, under 10 active | AID 504894, 2011
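Human primary leukocytes + a-CD3 beads + cpd, 48 hr; IL-2 in supernatant by HTRF (ex 320nm / em 665nm). No co-stimulatory signal supplied.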
A number is an active result; 0 = inactive; ? = inconclusive; - = not tested or not shown. Unless noted, the call rests on the fitted dose curve; in most records, active means well fitted curve in the direction sought with a large enough effect; inconclusive means small, poorly fitted or top-dose-only effect, or another doubt; inactive means no such curve, though single readings can be large; an effect the other way counts as inactive or inconclusive.

SMILES	uPA generation	IL-2 act	BRCA1 expr up	p53 reactivator	TCR act
Cc1cccc(NC(=O)Cc2noc3ccccc23)c1C	0	0	0	0	0
N/C(=N\OC(=O)c1cc(Cl)ccc1Cl)c1ccccn1	?	0	0	0	0
O=C1S/C(=C\C=C\c2ccco2)C(=O)N1c1ccc(O)cc1	0	0	?	?	0
CCOc1ccc(NC(=O)c2ccco2)cc1	?	0	0	0	-
Cc1scc(C(=O)N/N=C/c2ccc(Cl)s2)c1C	0	0	7.08µM	?	0
Cc1ccnc(SCC(=O)c2cc3ccccc3o2)n1	0	0	8.9µM	0	0
CCOC(=O)CSc1nc2ccc(C)cc2cc1C#N	0	0	3.98µM	?	0
CN(c1ccccc1)c1nc(N)c([N+](=O)[O-])c(N2CCCC2)n1	0	0	11.2µM	?	0
Cc1nc(NC(=O)Nc2ccc(Cl)cc2)sc1C	0	0	5.62µM	0	0
O=C(NCCC(=O)N1CCCCCCC1)c1ccc(Br)cc1	0	0	0	0	0
CN(C(=O)c1cc2sccc2n1C)C1CCCCC1	-	0	6.31µM	?	0
CCCCCOc1ccc(CSc2ncn[nH]2)cc1	0	0	2.8µM	?	0
O=[N+]([O-])c1cccc(/C=N/N2CCN(Cc3ccccc3)CC2)c1	0	0	13µM	0	0
COC(=O)COc1cccc2c(=O)n(CC(=O)NCc3ccc(F)cc3)ccc12	0.631µM	0	0	0	0
CCC(C)NC(=O)CCc1c(C)nc2cc(-c3ccc(OC)cc3OC)nn2c1C (centres undefined)	-	-	0	-	-
Cc1nn(C)c(C)c1CNC(=O)Nc1cccc(Cl)c1	0	0	3.98µM	?	0
COCCNC(=O)CN1N=C(c2ccc(OC)cc2)CCC1=O	0	0	0	0	0
COC(=O)/C=C/C(=O)N1CCN(c2ccccc2C)CC1	11µM	0	0	0	0
CC1CC(C)CN(C(=O)COC(=O)c2c[nH]c3ccccc23)C1 (centres undefined)	0	0	0	?	0
N#C/C(=C\c1ccc(N2CCCCC2)o1)C(N)=O	0	0	0	0	0
O=C(NC(=S)Nc1ccc2c(c1)OCCO2)c1cccc(Br)c1	0	0	3.98µM	?	0
Cc1ccc(/C(N)=N/OC(=O)/C=C/c2ccccc2)cc1	0	0	0	0	0
O=C(C1CC(c2ccccc2O)=NO1)N1CCc2ccccc2C1 (centres undefined)	0	0	?	0	0
CC(=O)C1=C(NC(=O)c2ccc(F)cc2)CC2C1C2(C)C (centres undefined)	0	0	0	0	0
Cc1ccc(C(=O)Nc2cccc(C(=O)NCc3ccccc3)c2)cc1	10µM	0	0	0	0
SMILES	uPA generation	IL-2 act	BRCA1 expr up	p53 reactivator	TCR act
Cc1ccc(/C=C2\CCC(C3CCCC3)C2=O)cc1 (centres undefined)	0	0	13µM	?	0
CCOC(=O)c1ccc(NC(=O)CN(C)S(=O)(=O)c2ccc(OC)cc2)cc1	0	69.6	0	0	0
c1ccc(Nc2nnc(SCc3cccc4ccccc34)s2)cc1	0	0	0	0	0
CCc1ccc(NC(=O)C(=O)NCCc2sc(-c3ccc(C)cc3)nc2C)cc1	-	-	0	-	-
CCC(=O)Nc1ccc(NC(=O)c2cccc(OC)c2)nc1	0	0	11.2µM	?	0
CCN(CC)C(=S)SCC(=O)c1ccc(Br)cc1	0	0	12.6µM	?	0
Nc1ccc(-c2nnc(-c3ccc(N)cc3)o2)cc1	0	0	5.62µM	0	0
CCc1ccc2occ(CC(=O)Nc3ccc(OC)c(Cl)c3)c2c1	-	-	0	-	-
C/C(=N\OCc1ccc(C#N)cc1)c1ccccc1	0	0	?	0	0
CCOC(=O)c1cnc(Nc2nc3ccccc3o2)nc1CSc1nnc(C)s1	0	0	5.01µM	-	0
CC(=O)c1ccc(N=Nc2c(C)[nH][nH]c2=O)cc1	0	0	0	-	0
CCN(CCn1cccn1)C(=O)c1cc(COc2ccc(F)c(F)c2)on1	0	0	0	?	0
Cc1cccc(N2CC(c3nc4ccccc4n3CCC3CCCCC3)CC2=O)c1 (centres undefined)	-	-	0	-	-
Clc1ccc(-c2nnc(-c3ccc4ccccc4c3)o2)cc1	0	0	2µM	-	0
C[C@@H](Nc1nc(Cl)nc2nc[nH]c12)c1ccccc1	-	-	0	-	-
N/C(=N\OC(=O)/C=C/c1ccccc1)c1cccnc1	0	0	10µM	0	0
CCCNC(=O)Cn1c(=O)/c(=C/c2ccc(-c3ccc([N+](=O)[O-])cc3)o2)s/c1=C\C(=O)C(C)(C)C	0	78	0	-	0
COc1ccc(OC)c(NC(=O)CN(C)S(=O)(=O)c2ccc(C(=O)N3CCOCC3)s2)c1	-	-	0	-	-
O=C(Nc1ncc(Cc2ccccc2)s1)C1CCN(C(=O)c2ccco2)CC1	-	-	0	-	-
Clc1ccc(OCc2nc(-c3ccccn3)no2)c(Br)c1	3.55µM	0	0	-	0
COc1ccc(CCn2c(C)cc(C(=O)CCl)c2C)cc1OC	8.9µM	0	0	?	0
CN(C)CCNC(=O)Cc1ccc(NC(=O)N2CCCCc3ccccc32)cc1	-	-	0	-	-
C(=N\N1CCN(c2ccccn2)CC1)/c1cccc2ccccc12	0	0	0	0	0
CC(=O)Nc1ccc2c(c1Br)Cc1ccccc1-2	0	0	3.16µM	-	0
O=c1c2cc(-c3ccccc3)sc2ncn1-n1cccc1	0	0	2µM	0	0
SMILES	uPA generation	IL-2 act	BRCA1 expr up	p53 reactivator	TCR act
O=C(CCCN1C(=O)C(c2ccccc2)Oc2cccnc21)Nc1ccc(Br)cc1F (centres undefined)	-	-	0	-	-
Cc1csc2nc3cc(C(N)=O)ccc3c(=O)n12	0	0	0	0	0
CC(NC(=O)NC1CCCCC1)C(c1cccs1)N1CCN(c2ccccc2)CC1 (centres undefined)	10µM	0	0	0	0
Fc1ccc(-c2cnn3c(-c4ccncc4)ccnc23)cc1	0	0	?	?	0
CC(C)OC(=O)CSc1nc2cc3c(cc2cc1C#N)OCO3	0	0	4.47µM	?	0
CCOC(=O)c1ccc(NC(=S)Nc2ccccc2)cc1	0	0	0	0	0
